PI5P4K alpha inh: qHTS for Inhibitors of phosphatidylinositol 5-phosphate 4-kinase (PI5P4K). PI5P4Kalpha enzyme, ADP-Glo luminescence, 60 min; stronger effect = lower value. max response, %. 1.2% of 330,000 active. AID 652105, 2013; active means max response of -50% or lower; inconclusive means between -30% and -50%; inactive means -30% or higher; further: value at the top dose of about 77 µM; on the % scale 0 is the no-effect control and ±100 the full control effect
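Compounds were pin-transferred onto PI5P4Kalpha and substrate in HEPES pH 7.4 buffer with EGTA, CHAPS and 5% DMSO. ATP (5 microM final) started the reaction, which ran 60 minutes at room temperature before ADP-Glo detection.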
Tb PFK inh-1: qHTS Assay to Find Inhibitors of T. brucei phosphofructokinase; ATP-dependent 6-phosphofructokinase (Trypanosoma brucei brucei), O15648; 0.17% of 330,000 active; T. brucei PFK, ADP-Glo luminescence; Potency, µM (top dose mostly 57.5 µM), for the others: top-dose activity, negative = inhibition, usual class: inhibitors;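 further: potency means the concentration at half of the fitted maximal effect; 0% = uninhibited 1x PFK enzyme wells and -100% = no-enzyme wells; nearly all actives have a fitted effect of over 60% in size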
Target sequence (O15648 whole entry, looked up): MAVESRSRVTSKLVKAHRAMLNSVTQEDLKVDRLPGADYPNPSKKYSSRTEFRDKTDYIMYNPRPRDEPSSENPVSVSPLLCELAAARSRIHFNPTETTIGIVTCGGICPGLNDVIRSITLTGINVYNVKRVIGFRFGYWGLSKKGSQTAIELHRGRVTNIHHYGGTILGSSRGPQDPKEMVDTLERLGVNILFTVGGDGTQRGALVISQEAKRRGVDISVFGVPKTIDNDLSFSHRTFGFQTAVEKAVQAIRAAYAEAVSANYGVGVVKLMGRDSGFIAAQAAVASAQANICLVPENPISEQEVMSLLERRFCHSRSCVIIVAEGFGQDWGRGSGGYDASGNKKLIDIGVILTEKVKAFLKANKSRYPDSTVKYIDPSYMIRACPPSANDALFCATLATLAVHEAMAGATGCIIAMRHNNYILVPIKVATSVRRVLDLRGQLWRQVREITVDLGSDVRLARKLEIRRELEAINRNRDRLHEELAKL
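Activity is normalized to no-enzyme wells (full inhibition) and 1.25 nM enzyme wells (no inhibition). Reaction: 0.5 mM F6P, 0.1 mM ATP, 45 min RT, ADP-Glo luminescence; concentration-response curves fitted and classed by quality.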
Tb PGK inh: qHTS Assay to Find Inhibitors of Phosphoglycerate Kinase; Phosphoglycerate kinase, glycosomal (Trypanosoma brucei brucei), P07378; PGK/GAPDH coupled, Kinase-Glo luminescence, 60 min; Potency, µM (highest dose often 57.5 µM), without a hit: at the top dose activity change, negative = inhibition, usual class: inhibitors; 0.043% of 380,000 active; further: potency means the concentration at half of the fitted maximal effect; on the % scale 0 is the no-effect control and ±100 the full control effect; nearly all actives have a fitted effect of over 60% in size
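Luminescent ATP detection (Kinase-Glo Plus) follows a 60-minute room-temperature incubation, with wells lacking PGK as controls. Buffer: 100 mM TEA (pH 7.6), 5 mM MgCl2, 0.01% Tween-20. Coupling enzyme GAPDH (100 nM final) supplies unstable 1,3-BPG in-well.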
Pin1 inhibitor: qHTS Assay to Find Inhibitors of Pin1 | 0.009% of 390,000 active | Potency, µM (highest dose often 115 µM), without a hit: top-dose activity, negative = inhibition, usual class: inhibitors | Pin1 FP peptide displacement, HiFluor488, 10 min; active means well fitted inhibition curve with a large enough effect in the polarisation, with a control signal flat, not every such curve was filed as active; inconclusive means small, poorly fitted or top-dose-only effect, or effect the other way, or a change in a side signal; inactive means no such curve, though single readings can be large or run the other way; the % refers to the polarisation; further: potency means the concentration at half of the fitted maximal effect; on the % scale 0 is the no-effect control and ±100 the full control effect
Target sequence (Q13526 whole entry, looked up): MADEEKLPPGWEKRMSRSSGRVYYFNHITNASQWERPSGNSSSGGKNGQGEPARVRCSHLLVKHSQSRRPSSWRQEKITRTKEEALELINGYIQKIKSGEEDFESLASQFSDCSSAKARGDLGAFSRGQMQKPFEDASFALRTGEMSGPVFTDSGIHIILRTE
PI4K2A inh: qHTS for small molecular inhibitors of PI4K2A; purified PI4K2A, ADP-Glo luminescence, 1 h; stronger effect = lower value; activity change, negative = inhibition, % at 76.9 µM; 0.13% of 420,000 active; AID 1346378, 2018; in the data active means activity change below about -50%; inconclusive means mostly about -30% to -49%;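 further: -100% = wells without enzyme as full effect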
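Compounds are screened against recombinant PI4K2A using PI as substrate and ATP, the latter dispensed at 300 microM. Reactions run one hour at ambient temperature before ADP-Glo detection; full inhibition defined by wells lacking enzyme.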
TbPFK ATP: Tb PFK orthogonal confirmatory assay using ATP depletion (Kinase-Glo Plus) as an alternative measure of Tb PFK activity: Hit Validation | shares compounds with Tb PFK inh-1 | Tb PFK enzyme, ATP depletion, Kinase-Glo Plus luminescence | Potency, µM (doses to about 57.5 µM), inactives show top-dose inhibition | 47% of 1,100 active; calls by dose curve; further: potency means the concentration at half of the fitted maximal effect; nearly all actives have a fitted effect of over 60% in size
Tb PFK inh-2: Inhibitors of T. brucei phosphofructokinase: Hit Validation. shares compounds with Tb PFK inh-1. purified T. brucei PFK, ADP-Glo luminescence, 45 min. Potency, µM (doses to about 57.5 µM), for inactives: top-dose activity change, negative = inhibition, most hits filed as inhibitors. 41% of 1,100 active. AID 504637, 2011;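 further: potency means the concentration at half of the fitted maximal effect; plate controls were full PFK enzyme control for no effect and no enzyme control for full effect; nearly all actives have a fitted effect of over 60% in size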
Active calls of the source: *; i = inactive; u = inconclusive; x = not tested or not shown. This excerpt belongs to a sample that is enriched for hits. Unless noted, the call rests on the fitted dose curve; in most records, active means well fitted curve in the direction sought with a large enough effect; inconclusive means small, poorly fitted or top-dose-only effect, or another doubt; inactive means no such curve, though single readings can be large; an effect the other way counts as inactive or inconclusive.

SMILES | PI5P4K alpha inh | Tb PFK inh-1 | Tb PGK inh | Pin1 inhibitor | PI4K2A inh | TbPFK ATP | Tb PFK inh-2
N#Cc1cccc(NC(=O)CSc2nc3c(cc2C#N)N2CCC3CC2)c1 | x | x | -6% | 0% | -2 | x | x
Cc1ccc(-c2cc(C(=O)N/N=C/C(Br)=C/c3ccccc3)n[nH]2)o1 | u | u | -1% | 7% | -7 | -20% | u
Cc1ccc(C)c(OCCCC(=O)Nc2ccc(N3CCOCC3)cc2)c1 | x | u | x | x | x | 16% | -5%
Cc1ccc(CSCCNS(=O)(=O)c2ccc([N+](=O)[O-])cc2)cc1 | 8 | 0% | 7% | u | -2 | x | x
Cc1cc(C)c2c(=O)n(CC(=O)NCCCN3CCOCC3)sc2n1 | -101* | 8.5µM* | i | 2% | 0 | u | 11µM*
CC#C[C@]1(O)CC[C@H]2[C@@H]3C[C@H](C)C4=CC(=O)CC[C@]4(C)[C@H]3CC[C@@]21C | x | x | x | x | -5 | x | x
CCOc1ccc(-n2nc3c(=S)[nH]nc(C)c3c2C)cc1 | 2 | 0% | 3% | 31% | -3 | x | x
Cc1ccccc1NC(=O)CSc1ccsc1[N+](=O)[O-] | -90* | 27µM* | u | u | -10 | 11µM* | 17µM*
CCc1ccc(OCC(=O)N2CCN(CCc3ccccn3)CC2)cc1 | x | x | i | -11% | -1 | x | x
O=C(Nc1ccc(Br)cc1C(=O)c1ccccc1Cl)c1ccccc1F | x | x | -4% | 3% | 5 | x | x
COc1ccc(-c2nc(CN3C(=O)CN=C(c4ccccc4)c4ccccc43)c(C)o2)cc1 | x | x | -4% | -7% | -6 | x | x
O=C(/C=C/c1ccccc1)Nc1cccc(S(=O)(=O)Nc2ccccc2F)c1 | -61* | 6.7µM* | -7% | 0% | -1 | 4.3µM* | 6µM*
COC[C@H]1OC(=O)c2coc3c2[C@@]1(C)C1=C(C3=O)C2CCC(=O)[C@@]2(C)C[C@H]1OC(C)=O (stereo partly drawn) | x | x | x | x | 1 | x | x
O=C(Cc1ccccc1)Oc1ccc([N+](=O)[O-])cc1 | 1 | 1% | -1% | -10% | 3 | x | x
CCOC(=O)N(C)OC(=O)Nc1ccc(Cl)c(Cl)c1 | x | 1.5µM* | 5% | 1% | 17 | 24µM* | u
Cc1cccc(N2C(=O)NC(=O)/C(=C\c3ccc4c(c3)CCCN4Cc3ccccc3)C2=O)c1 | u | 6% | 0% | u | -3 | x | x
Cc1cc(/C=C2\C(=O)NC(=O)N(c3ccccc3)C2=O)c(C)n1-c1ccc(C(=O)O)c(Cl)c1 | u | 20% | u | -8% | -18 | x | x
Nc1c(C(=O)Nc2cccc(F)c2)sc2nc(-c3cccs3)ccc12 | x | x | -6% | u | -3 | x | x
NCCCCCc1nnc(SCc2ccc(Cl)c(Cl)c2)o1 | 3 | 24µM* | -9% | 0% | 2 | 13µM* | 30µM*
Cc1ccc(-n2c(/C=C/c3cccc4ccccc34)nc3ccccc3c2=O)cc1 | x | x | -4% | -3% | 3 | x | x
CCS(=O)(=O)C1=NN2C(=N)/C(=C\c3ccc(OC(=O)c4ccco4)cc3)C(=O)N=C2S1 | -4 | u | 10% | 2% | 3 | x | x
CCOC(=O)Cn1c(=N)n(CCOc2ccc(F)cc2)c2ccccc21 | 4 | 5.4µM* | -11% | -1% | -1 | 3µM* | 5.4µM*
O=C(COC(=O)c1ccccc1OC(F)F)Nc1ccc2[nH]c(=O)[nH]c2c1 | -2 | u | -5% | 11% | -3 | u | u
Cc1c(-c2ccc(Cl)cc2)oc(=O)c2c(N)n(-c3ccccc3)nc12 | 15 | u | -17% | u | -4 | u | u
Clc1nssc1=Nc1nncs1 | -55* | 4.3µM* | -3% | 0% | -28 | 12µM* | 9.5µM*
SMILES | PI5P4K alpha inh | Tb PFK inh-1 | Tb PGK inh | Pin1 inhibitor | PI4K2A inh | TbPFK ATP | Tb PFK inh-2
O=C(Cc1ccc(Cl)c(Cl)c1)Nc1cccnc1 | -5 | 15µM* | i | -9% | -4 | 3.8µM* | 12µM*
Cc1cc2c(cc1[N+](=O)[O-])NC(CNC(C)C)CC2 (stereo not drawn) | 1 | 12µM* | -2% | 0% | 4 | 27µM* | 17µM*
CCC1(CCC(C)C)C(=O)NC(=O)NC1=O | x | x | x | x | i | x | x
Cc1cc(C)c(OCC(=O)Nc2cc(C(=O)O)cc(C(=O)O)c2)cc1C | 0 | 21µM* | 0% | -2% | 0 | 8.5µM* | 19µM*
Cc1cc(C)cc(-n2c(/C=C/c3cccc(F)c3)nc3ccccc3c2=O)c1 | x | x | i | -1% | -2 | x | x
C=CC[C@@H](CC(=O)N[C@H](CO)Cc1ccccc1)C(=O)NCCOC(=O)[C@@H](CC=C)Cc1ccc(F)cc1 | 2 | -5% | -5% | u | 1 | x | x
Cc1ccc(Cc2cnc(NC(=O)CN3CCOCC3)s2)cc1Cl | x | u | 3% | -1% | -2 | 24µM* | 30µM*
N#Cc1cc2c(nc1SCC(=O)Nc1ccc(F)c(Cl)c1)C1CCN2CC1 | x | x | 0% | 2% | 2 | x | x
CC(C)N(CCc1ccncc1)C(=O)Nc1ccc(Cl)c(Cl)c1 | -1 | u | 0% | 5% | -3 | 9% | -7%
N=c1ccn(Cc2cccc(Cl)c2)cc1 | -2 | 7.6µM* | 2% | -1% | 7 | u | 19µM*
COC(=O)[C@@]1(O)c2c(oc3cccc(O)c3c2=O)C=C[C@H]1O | x | x | x | x | 5 | x | x
CCOc1ccc(NC(=O)Cn2sc3nc(C)cc(C)c3c2=O)cc1 | -71* | u | 0% | 10% | -2 | u | 8.5µM*
Cc1cc(C)nc(/N=C(\N)c2c(O)[nH]c(=O)[nH]c2=O)n1 | u | u | -7% | 29% | 2 | u | -16%
Cc1ccc(-n2c(/C=C/c3ccc(Br)s3)nc3ccccc3c2=O)cc1C | x | x | 1% | 24% | 1 | x | x
COC(=O)c1ccc2c(c1)C(C)(C)C(/C=C/c1ccccc1O)=[N+]2C | x | 13µM* | -4% | u | -21 | -4% | u
